# Test results from PubChem BioAssay AID624202 (National Center for Advancing Translational Sciences (NCATS), 2012).
# About 4,000 (1.1%) of roughly 380,000 compounds were called active. Roughly 3% stayed inconclusive and do not appear here. The entries come from a sample that favours actives as a whole. Values without a mark were called inactive. Calls follow the shape of the dose curve; as a rule, active = well fitted activation curve with a large enough effect; inconclusive = small, poorly fitted or top-dose-only effect; inactive = no such curve, though single readings can be large or run the other way.
# Assay: qHTS Assay to Identify Small Molecule Activators of BRCA1 Expression; also: nearly all actives have a fitted effect of over 80% in size
# Conditions: MCF7-BRCA1-FFLuc reporter, luminescence, 48 h; series mostly up to 46.1 µM; activation: at the top concentration
# Method in brief: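 First, MCF7-BRCA1-FFLuc cells (2000/well) attach for 2 h; next, compounds are pin-added and incubated 48 h at 37 °C; finally, luciferase reagent is added and luminescence read after 15 min.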
# Potency is read from the fitted curve at half-maximal effect.
SMILES,activation,Potency
Cc1ccc(CCNC(=O)Cn2c(-c3cccs3)cc3cc(F)ccc32)cc1,0.969%,–
Cc1nc(N2CCOCC2)sc1C(=O)NN,-106%,–
Nc1nc(SCc2cccc(Br)c2)n[nH]1,-2.4%,–
CC(Sc1nncn1C)C(=O)NCCC1=CCCCC1 (configuration not stated),-7.87%,–
O=C(CC(=O)c1cccnc1)c1ccccc1,-40.2%,–
O=C(c1ccc2c(=O)n(Cc3ccco3)c(=S)[nH]c2c1)N1CCCC1,-11.9%,–
NS(=O)(=O)c1ccc(CCNC(=O)c2ccc(Cl)cc2[N+](=O)[O-])cc1,-10.3%,–
COc1ccc(CN(Cc2ccccc2)C(=O)c2ccc(O)cc2)cc1COc1ccc(NC(C)=O)cc1,-5.58%,–
Cc1ccc(N2CC(C(=O)Nc3ccc(N(C)C)cc3)CC2=O)cc1Cl (configuration not stated),0.738%,–
Cc1ccc(CSc2nnc(-c3cnccn3)n2C)cc1,0%,–
CCOc1ccc(NC(=O)Cn2c(=O)n(CCCC(=O)NCc3ccc4c(c3)OCO4)c(=O)c3ccccc32)cc1,7.21%,–
CCS(=O)(=O)N1CCc2cc(C(=O)N3CCN(c4ccccc4OC)CC3)ccc21,-1.91%,–
O=C(CSc1ccccc1)Nc1ccc(NC(=O)c2ccco2)cc1,–,11.2 µM (active)
Cc1cc(C(=O)COc2ccccc2Cl)c(C)n1C1CC1,–,12.6 µM (active)
COc1ccc(S(=O)(=O)NCCSc2nnnn2-c2ccccc2)cc1,-7.8%,–
CCCCOC(=O)Nc1nccs1,57.8%,–

SMILES,activation,Potency
OC[C@@H]1O[C@H](n2cnc3c(SCc4ccccc4)ncnc32)[C@H](O)[C@H]1O,0%,–
O=C(CN1CCCCCC1)Nc1ccc(Br)cc1Br,–,5.62 µM (active)
CCCNC(=O)CCc1c(C)nc2c(c(C)nn2-c2ccc(C)cc2)c1C,-11.4%,–
S=c1[nH]c(=S)c2n[nH]nc2[nH]1,10.8%,–
O=C(NCC1CCCO1)c1cc2c(s1)CCCC2 (configuration not stated),–,5.62 µM (active)
CCOC(=O)c1ccc(NC(=O)C2CC(=O)NC(=Nc3ccc(C)c(C)c3)S2)cc1 (configuration not stated),2.36%,–
C/C(=N/NS(=O)(=O)c1ccccc1)c1ccc(NC(=O)C(F)(F)F)cc1,3.78%,–
CC(=O)Nc1ccc(NC(=O)CN2CCCC(C)C2)c(Cl)c1 (configuration not stated),–,11.2 µM (active)
O=C(COC(=O)c1ccccc1C(=O)c1ccccc1)c1ccco1,2.69%,–
Cc1ccc(C)c(NC(=O)c2ccc(OC(=O)c3ccco3)cc2)c1,46.3%,–
CNc1ccc(-c2nc(-c3ccccc3C)no2)cc1[N+](=O)[O-],-0.0312%,–
CCOC(=O)CC1(NC(=O)c2cc(COc3cncc(Cl)c3)on2)CCCCC1,-2.02%,–
Cc1cc(F)ccc1NS(=O)(=O)c1ccc(-n2cccn2)cc1,-23.9%,–
Cc1cc(C)cc(NC(=O)CCS(=O)(=O)c2cc3c4c(c2)CCN4C(=O)CC3)c1,6.06%,–
Cc1nc(NC(=O)C23CCC(C)(C(=O)O2)C3(C)C)sc1C (configuration not stated),0.809%,–
COc1ccc(Cc2nc3ccc(C(=O)NCc4ccc(OC)cc4OC)cc3o2)cc1,-11.6%,–
